Experimental data reported in PubChem BioAssay (Tox21).
Inconclusive results are not listed. Active and inactive are the calls of the source. Unless noted, calls follow the shape of the dose curve; as a rule, active = well fitted curve in the direction sought with a large enough effect in the repeat runs; inconclusive = weak or mixed curves; inactive = no such curve, though single readings can be large; an effect the other way counts as inactive or inconclusive.

Experiments:
[1] = target: Retinoic acid receptor RXR-alpha (Homo sapiens) (UniProt P19793); assay: qHTS assay to identify small molecule agonists of the RXR signaling pathway (AID 1159527; calls by dose curve; also: nearly all actives have a fitted effect of over 35% in size; also: potency is read from the fitted curve at half-maximal effect)
How it was run: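 Reporter activation is measured as beta-lactamase activity via FRET substrate cleavage (emission 460/530 nm) in HEK 293T cells expressing an RXR-alpha-driven bla construct, following 16 hr compound exposure at 37 C.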

[2] = qHTS assay to identify small molecule agonists of the RXR signaling pathway - cell viability counter screen (AID 1159529); also: nearly all actives have a fitted effect of over 50% in size; also: potency is read from the fitted curve at half-maximal effect
How it was run: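 Tox21 10K compounds were tested for cytotoxicity against GeneBLAzer RXR-alpha HEK 293T cells grown in 2% charcoal-stripped FBS. Exposure lasted 16 hr at 37 C, 5% CO2; viability read by CellTiter-Glo luminescence.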

[3] = qHTS assay to identify small molecule antagonists of the retinoid acid receptor (RAR) signaling pathway - cell viability counter screen (AID 1159551); also: nearly all actives have a fitted effect of over 35% in size
How it was run: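 Cytotoxicity counter screen in C3RL4 cells: 6 h compound exposure with 1 uM retinol (final), viability from cellular ATP by luminescence.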

[4] = qHTS assay to identify small molecule antagonists of the retinoic acid receptor (RAR) signaling pathway (AID 1159552; also: nearly all actives have a fitted effect of over 50% in size)
How it was run: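 Overnight-plated C3RL4 reporter cells get compound, then retinol to 1 uM final; plates sit 6 hr at 37 C, 5% CO2. A luciferase reagent is added and light output recorded after 30 min at room temperature.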

[5] = qHTS assay to identify small molecule agonists of the retinoic acid receptor (RAR) signaling pathway (AID 1159553); settings: C3RL4 RARE luciferase reporter, agonist, 6 h; activation: at 73.3 µM (top of the series); also: potency is read from the fitted curve at half-maximal effect
How it was run: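 Agonist activity was scored in C3RL4 cells bearing a retinoic acid response element luciferase construct. Cells were treated with compounds for 6 hr at 37 C, and luciferase signal was measured as luminescence.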

[6] = qHTS assay to identify small molecule agonists of the estrogen related receptor (ERR) signaling pathway (AID 1224820)
How it was run: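 Cells: ERR line from NTP, 2,000/well. Pre-incubation 6 h, 37 C/5% CO2. Compound (DMSO) pin transfer, 18 h 37 C. One-Glo, 30 min RT, luminescence.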

[7] = qHTS assay to identify small molecule antagonists of the estrogen related receptor (ERR) signaling pathway - cell viability counter screen (AID 1224818);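 also: viability measured after 17.5 h of compound exposure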
How it was run: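 Cells carrying the ERR pathway reporter were seeded and incubated for 6 hours before compound addition. After a 17.5-hour exposure at 37 C, live-cell protease activity was measured by CellTiter-Fluor fluorescence following 30 minutes of incubation.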

[8] = qHTS assay to identify small molecule antagonists of the estrogen related receptor (ERR) signaling pathway (AID 1224819;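 also: luminescence from an ERR-driven luciferase reporter measured with One-Glo reagent; nearly all actives have a fitted effect of over 50% in size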)
How it was run: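 Compounds dissolved in DMSO were pin-transferred onto ERR cells that had been plated 6 h earlier, and cells were then incubated 18 h at 37 C; signal was luciferase luminescence via One-Glo.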

[9] = tested on: estrogen-related receptor alpha (ERRalpha) with PGC-1alpha coactivator, human; assay: qHTS assay to identify small molecule antagonists of the estrogen related receptor signaling pathway with the pleiotropic PPARgamma coactivator (PGC) (AID 1224821; calls by dose curve;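 also: lower luminescence signal means antagonism of PGC/ERR signalling; nearly all actives have a fitted effect of over 50% in size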)
How it was run: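 Luminescent read-out (One-Glo, 30 min at room temperature) following 18 h treatment of PGC/ERR cells at 37 C with compounds delivered in DMSO. Cells had settled 6 h at 37 C/5% CO2 before dosing.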

[10] = qHTS assay to identify small molecule antagonists of the estrogen related receptor signaling pathway with the pleiotropic PPARgamma coactivator (PGC) cell viability counter screen (AID 1224822;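 also: viability read after 17.5 h compound exposure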)
How it was run: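 Seed PGC/ERR cells (2,000/well); incubate 6 h at 37 C/5% CO2; pin-transfer compounds in DMSO; incubate 17.5 h at 37 C; add CellTiter-Fluor; after 30 min read fluorescence.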

Measured: Potency

Chain of Retinoic acid receptor RXR-alpha (Homo sapiens) (P19793 whole entry, looked up): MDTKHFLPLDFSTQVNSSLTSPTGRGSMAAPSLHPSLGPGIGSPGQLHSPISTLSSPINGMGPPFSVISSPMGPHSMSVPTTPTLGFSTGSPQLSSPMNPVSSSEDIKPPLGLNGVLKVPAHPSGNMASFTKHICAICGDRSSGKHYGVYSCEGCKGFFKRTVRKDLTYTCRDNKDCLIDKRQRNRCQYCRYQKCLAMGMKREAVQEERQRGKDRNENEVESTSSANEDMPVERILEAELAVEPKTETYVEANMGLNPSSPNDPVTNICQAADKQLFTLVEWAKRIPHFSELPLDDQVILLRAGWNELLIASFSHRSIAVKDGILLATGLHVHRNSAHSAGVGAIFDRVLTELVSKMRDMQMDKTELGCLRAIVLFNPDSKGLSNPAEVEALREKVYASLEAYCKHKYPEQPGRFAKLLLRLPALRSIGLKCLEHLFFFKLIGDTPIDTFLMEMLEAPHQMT

CC(C)(c1ccccc1)c1ccccc1
inactive: [1] | [2] | [3] | [4] | [5]

CCCCCCCCN
inactive: [1] | [2] | [3] | [4] | [5]

COc1ncnc(NS(=O)(=O)c2ccc(N)cc2)c1OC
inactive: [1] | [2] | [3] | [4] | [5]

CCCCCCCC/C=C\CCCCCCCCCCCC(=O)O
inactive: [1] | [3] | [5]

CC(C)(C)C(=O)C(=O)O
inactive: [1] | [2] | [5]

Cc1cc(C)c(N)cc1C
inactive: [1] | [2] | [5]

CC1(C)S[C@@H]2[C@H](NC(=O)C(c3ccccc3)S(=O)(=O)O)C(=O)N2[C@H]1C(=O)O (some centres undefined)
inactive: [1] | [3] | [4] | [5]

Cc1cc2c(OCC(CNC(C)(C)C)OC(=O)c3ccccc3)cccc2[nH]1 (centres undefined)
inactive: [1] | [3] | [5]

O=C(Cn1ccnc1[N+](=O)[O-])NCCO
inactive: [1] | [3] | [4] | [5]

CCCCCCC(C)(C)C(=O)O
inactive: [1] | [3] | [4] | [5]

O=[N+]([O-])c1cc(C2CCCCC2)c(O)c([N+](=O)[O-])c1
inactive: [1] | [3] | [5]

C[C@@H](O)[C@H]1C(=O)N2C(C(=O)O)=C([C@H]3CCCO3)S[C@H]12
inactive: [1] | [3] | [4] | [5]

CC(C)C(O)(c1ccc(OC(F)(F)F)cc1)c1cncnc1 (centres undefined)
inactive: [1] | [3] | [4] | [5]

CC1(C)O[C@@H]2C[C@H]3[C@@H]4C[C@H](F)C5=CC(=O)C=C[C@]5(C)[C@H]4[C@@H](O)C[C@]3(C)[C@]2(C(=O)CO)O1
inactive: [1] | [3]

O=C1NC(=O)c2cc([N+](=O)[O-])ccc21
inactive: [1] | [2] | [5]

CN1C[C@H](C(=O)N[C@]2(C)O[C@@]3(O)[C@@H]4CCCN4C(=O)[C@H](Cc4ccccc4)N3C2=O)C[C@@H]2c3cccc4[nH]cc(c34)C[C@H]21
inactive: [1] | [3] | [4] | [5] | [6]

O=C(O)C[C@H](NC(=O)OCc1ccccc1)C(=O)O
inactive: [1] | [3] | [5]

CN1C(=O)N(c2ccccc2Br)Cc2cnc(Nc3ccc4c(c3)OCC(CO)O4)nc21 (centres undefined)
inactive: [1] | [5]
active: [2] 0.245 µM

O=C1c2ccccc2C(=O)C1(O)O
inactive: [1] | [4]

CCCCOc1ccc(OCCCN2CCOCC2)cc1
active: [5] 21.1 µM
inactive: [1] | [3] | [4]

CCOC(=O)c1ccc(O)c(O)c1
inactive: [1] | [3] | [4] | [5]

Nc1cccc2c1CN(C1CCC(=O)NC1=O)C2=O (centres undefined)
inactive: [1] | [3] | [5]

CCOC(C)=O
inactive: [1] | [3] | [4] | [5]

OC1(c2ccccc2)CCNCC1
inactive: [1] | [3] | [4] | [5]

O=C1CCCCCCCCCCOCCCCO1
inactive: [1] | [3] | [4] | [5]

CN1CC(=O)N2[C@H](c3ccc4c(c3)OCO4)c3[nH]c4ccccc4c3C[C@@H]2C1=O
inactive: [1] | [3] | [5]

O=C=Nc1ccc(Cl)c(Cl)c1
inactive: [1] | [4] | [5]

C=C(C)C(=O)OCCCCCCCCCCCCC
inactive: [1] | [3] | [5]

c1ccc2c(c1)CCc1ccccc1N2
inactive: [1] | [3] | [4] | [5]

CC=C(Cl)Cl
inactive: [1] | [3] | [4] | [5]

CNC(=O)c1cnn(-c2nc(N)c3ncn([C@@H]4O[C@H](CO)[C@@H](O)[C@H]4O)c3n2)c1
inactive: [1] | [3] | [5]

C1COC1
inactive: [1] | [3] | [4]

CC(CO)CO
inactive: [1] | [3] | [5]

O=C=Nc1cccc(C(F)(F)F)c1
inactive: [1] | [3]

CN1C(=O)OC(C)(C)C1=O
inactive: [1] | [3] | [4] | [5]

NC1[C@H]2CN(c3nc4c(cc3F)c(=O)c(C(=O)O)cn4-c3ccc(F)cc3F)C[C@@H]12 (some centres undefined)
active: [1] 19 µM
inactive: [3] | [7] | [8] | [9] | [10]

O=C1NCCN1CCO
inactive: [1] | [3] | [4] | [5]

O=C(Nc1cccc2c(=O)cc(-c3nn[nH]n3)oc12)c1ccc(OCCCCc2ccccc2)cc1
inactive: [1] | [2] | [5]

CCOC(=O)OC(C)OC(=O)[C@@H]1N2C(=O)[C@@H](NC(=O)[C@H](N)c3ccccc3)[C@H]2SC1(C)C (some centres undefined)
inactive: [1] | [3] | [4] | [5]

CCCCN1CCCC1C(=O)Nc1c(C)cc(C)cc1C (centres undefined)
inactive: [1] | [3] | [4] | [5]

O=C(O)CCCCCCCCCCCBr
inactive: [1] | [3] | [4]

CCOC(=O)C1=C(C)NC(C)=C(C(=O)OC)C1c1cccc(Cl)c1Cl (centres undefined)
inactive: [1] | [3] | [5] | [7] | [6] | [9]

CCC(OCCCOC)OC(C)=O (centres undefined)
inactive: [1] | [3] | [4] | [5]

COC(=O)C1=C(C)NC(C)=C(C(=O)O[C@@H]2CCCN(Cc3ccccc3)C2)[C@@H]1c1cccc([N+](=O)[O-])c1
inactive: [2] | [3]
